Compounds with a hit are over-represented: about 3% of the library has one in this group of screens.
A549 tox: kills or reduces viability of A549 cells in Nrf2 counter-screen; hit rate 0.16% among 390,000; A549 ARE-Fluc cells, CellTiter-Fluor viability, 18-24 h; Potency, µM (titrated, usually from 46 µM), hits mostly inhibitors
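A549 ARE-Fluc cells in 5% FBS OPTI-MEM, 5000 cells/well, rested 2 h then exposed to compounds in concentration-response for 18-24 h at 37 °C. Viability by CellTiter-Fluor fluorescence (Ex 405/Em 525) after 30 min; luciferase luminescence (BugLite, 15 min, RT) read afterwards.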
Nrf2 activator: activators of Nrf2 (ARE) signaling. Potency, µM (highest dose often 46.1 µM), most hits filed as activators. hit rate 0.31% among 410,000. AREc32 ARE-luciferase reporter (MCF7-derived line), luminescence, 24 h; also: nearly all actives have a fitted effect of over 65% in size
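Reporter line AREc32 (ARE-Fluc), seeded overnight in OPTI-MEM with 5% FBS; compound pin-transferred, 24 hr at 37 deg C, 5% CO2; luminescent read-out.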
TrxR1 inh: inhibitors of rat thioredoxin reductase 1; O89049; recombinant rTrxR1, NADPH fluorescence consumption, selenite substrate; Potency, µM (doses to about 114 µM), most hits filed as inhibitors; hit rate 1% among 390,000; also: nearly all actives have a fitted effect of over 65% in size
Target sequence (O89049 whole entry, looked up): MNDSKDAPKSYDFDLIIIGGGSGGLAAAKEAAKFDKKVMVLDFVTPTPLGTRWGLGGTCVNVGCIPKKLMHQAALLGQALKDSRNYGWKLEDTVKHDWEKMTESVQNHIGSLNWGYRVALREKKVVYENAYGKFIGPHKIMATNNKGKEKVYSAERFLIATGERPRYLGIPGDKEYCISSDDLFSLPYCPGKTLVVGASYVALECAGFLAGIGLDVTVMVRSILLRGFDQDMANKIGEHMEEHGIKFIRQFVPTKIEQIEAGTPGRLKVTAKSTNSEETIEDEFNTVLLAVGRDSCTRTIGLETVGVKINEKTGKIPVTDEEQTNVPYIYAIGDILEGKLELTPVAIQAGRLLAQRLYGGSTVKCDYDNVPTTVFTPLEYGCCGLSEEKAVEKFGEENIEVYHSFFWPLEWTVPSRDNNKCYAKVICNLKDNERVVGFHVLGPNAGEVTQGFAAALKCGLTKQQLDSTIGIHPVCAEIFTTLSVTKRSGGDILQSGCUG
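Rat TrxR1 (90 nM in the dispensed reagent) was pre-reduced with 400 uM NADPH for 5 min at room temperature, then incubated with compound for 15 min. After 400 uM selenite was added, NADPH fluorescence (Ex 340/Em 450 nm) was followed for 8 min.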
TrxR1 substrate: rat thioredoxin reductase 1 substrate activity; Potency, µM (doses to about 114 µM); hit rate 0.01% among 390,000; purified TrxR1 substrate turnover, NADPH consumption readout; O89049; also: nearly all actives have a fitted effect of over 50% in size
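Rat TrxR1, dispensed at 90 nM, was prereduced with 400 uM NADPH (final) for 5 min at ~22 deg C, then incubated with compound 15 min before 400 uM selenite. A first-read NADPH fluorescence drop versus no-compound background flagged substrates.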
GALK inhibitor: blocks human galactokinase activity; P51570; Purified GALK, Kinase-Glo residual ATP luminescence; Potency, µM (series often up to 57.5 µM), hits mostly inhibitors; hit rate 0.007% among 270,000; AID 1868
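ATP-depletion format; final 35 uM ATP, 100 uM D-galactose, 5 nM enzyme; pH 8.0 HEPES/Mg2+ buffer; 60 min RT; luminescence read 10 min after detection reagent.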
Nrf2 block: inhibitors of Nrf2 signaling; A549 ARE-Fluc reporter, luciferase luminescence, 18-24 h; hit rate 2.1% among 360,000; Potency, µM (series often up to 46 µM), most hits filed as inhibitors; AID 504444; also: nearly all actives have a fitted effect of over 60% in size
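Concentration-response testing used A549 ARE_Fluc cells at 5000 cells/well. Following an 18-24 h compound incubation, viability was read by fluorescence (Ex 405/Em 525) and luciferase output by luminescence.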
Hits are given with their value; i = inactive; ? = inconclusive; nt = no result shown; [ ] = remark or other dose. Calls follow the shape of the dose curve; as a rule, active = well fitted curve in the direction sought with a large enough effect; inconclusive = small, poorly fitted or top-dose-only effect, or another doubt; inactive = no such curve, though single readings can be large; an effect the other way counts as inactive or inconclusive.

SMILES	A549 tox	Nrf2 activator	TrxR1 inh	TrxR1 substrate	GALK inhibitor	Nrf2 block
COc1ccc(NC(=O)CNC(=O)Cc2cccc3ccccc23)c(OC)c1	i	i	i	i	nt	i
CCN1CCN(Cc2ccc(NC(=O)c3ccc(C)c(/C=C/c4cnc(Nc5cc(N6CCNCC6)nc(C)n5)cn4)c3)cc2C(F)(F)F)CC1	?	i	i	i	nt	18.4µM
CC1(C)c2ccccc2N2CC(=O)NC21/C=C/c1ccco1 (centres undefined)	i	i	?	i	i	i
COc1ccc(OC)c(C(=O)COC(=O)c2ccccc2O)c1	i	12.6µM	i	i	i	i
O=C(Cn1ncc2c3ccccc3n(Cc3ccccc3)c2c1=O)N1CCN(c2ncccn2)CC1	i	i	i	i	i	16.4µM
COc1ccccc1-c1ccc(/C=C2/C=C(C)OC2=O)o1	i	i	?	i	nt	?
CC(=O)N1CCN(S(=O)(=O)c2cccc(C(=O)OCc3ccc(C(C)(C)C)cc3)c2)CC1	i	i	i	i	nt	23.1µM
O=C(NCc1ccco1)/C(=C\c1ccco1)NC(=O)c1ccc(Br)o1	i	i	i	i	i	i
Cc1ccc(Cl)cc1NS(=O)(=O)c1cc2c(cc1F)NC(=O)CC2	i	nt	nt	nt	nt	i
COc1cccc(C2CC(c3cccc(NS(C)(=O)=O)c3)=NN2C(=O)c2ccccc2)c1OC (centres undefined)	?	i	i	i	i	?
COc1ccc(-c2ccc(NS(=O)(=O)c3ccccc3Cl)cc2)nn1	i	i	i	i	nt	nt
COc1cc2c(cc1OC)C(c1ccc(-c3ccc(Cl)c(Cl)c3)o1)=NCC2	nt	i	?	i	i	9.2µM
CSCCC(NS(=O)(=O)c1ccc(Cl)cc1)C(=O)OCC(=O)c1c(C)[nH]c2ccccc12 (centres undefined)	?	i	i	i	i	18.4µM
OC(CN1C2=NCCN2c2ccccc21)c1ccccc1 (centres undefined)	i	i	i	i	i	i
Cc1ccnc(N2CCC(C(=O)Nc3cccc(C(F)(F)F)c3)CC2)n1	nt	i	i	i	i	13µM
Cc1nc([N+](=O)[O-])c(Br)n1CC(=O)c1cccc([N+](=O)[O-])c1	?	i	7.1µM	i	i	?
Cn1nc(C(F)(F)F)c(/C=N/OC(=O)c2ccccc2Cl)c1SCc1ccc(Cl)cc1	?	i	i	i	i	20.6µM
CCNc1nc(C#N)nc2c1ncn2-c1cccc(Cl)c1	i	nt	nt	nt	nt	?
CN(C)c1cccc(S(=O)(=O)N2CCN(S(=O)(=O)c3ccc4c(c3)OCCO4)CC2)c1	i	nt	nt	nt	nt	i
COc1ccc(S(=O)(=O)Nc2ccc3c(c2)OCO3)cc1OC	i	i	i	i	i	i
COc1cccc(CN2c3ccccc3-c3nc(SCC(=O)Nc4ccccc4Cl)ncc3S2(=O)=O)c1	i	i	i	i	nt	i
O=C(NCc1cccc(Cl)c1)c1cc(COc2ccc3ncccc3c2)on1	i	i	i	i	i	10µM
CC(C)(C)Nc1ncnc2sc(-c3ccccc3)cc12	?	i	i	i	i	11.6µM
Cc1ccc(N(C)C(=O)Cn2ncc3c([nH]c4ccccc43)c2=O)cc1C	i	i	i	i	nt	i
COc1ccc(CCN2C(=O)c3ccccc3C2c2nnnn2-c2c(C)cccc2C)cc1OC (centres undefined)	nt	i	nt	nt	nt	nt
SMILES	A549 tox	Nrf2 activator	TrxR1 inh	TrxR1 substrate	GALK inhibitor	Nrf2 block
CCc1ccc(S(=O)(=O)c2cn(CC(=O)Nc3ccc(F)c(Cl)c3)c3ccccc3c2=O)cc1	i	i	i	i	nt	i
Cc1ccc(C(=O)N(C)CC(=O)Nc2ccc(Cl)c(C(F)(F)F)c2)cc1S(=O)(=O)N1CCCCC1	?	i	i	i	nt	5.8µM
COc1ccc(C(=O)C2CCN(C(=O)c3ccc(OC)cc3)CC2)cc1	i	i	i	i	i	23.1µM
COC(=O)c1[nH]c2ccc(C)cc2c1NC(=O)CN1CCN(c2ccccc2)CC1	i	i	i	i	i	18.4µM
Cc1cccc(NC(=O)CSc2nnc(-c3ccco3)c(-c3ccco3)n2)c1C	?	?	2.8µM	i	i	?
CCOC(=O)N1CCc2c(sc(NCc3cccc(F)c3)c2C(=O)Nc2ccc(OCC)cc2)C1	i	i	i	i	nt	nt
COC(=O)/C=C1/S/C(=N/N=C/c2ccco2)NC1=O	i	10µM	i	i	i	i
CC(C)(C)n1ncc2c(=O)n(Cc3ccc(Cl)c(F)c3)cnc21	nt	nt	i	i	nt	nt
O=C(N/N=C/c1sc(N2CCOCC2)nc1-c1ccccc1)c1ccc(O)cc1	i	i	i	i	i	i
NC(=O)c1ccsc1NC(=O)COC(=O)/C=C/c1ccccc1	i	i	i	i	nt	i
O=C(c1cc2ccccc2o1)c1cccs1	i	22µM	i	i	i	?
Cc1ccc(-n2nc(-c3ccco3)cc2C(=O)O)cc1	i	i	?	i	i	i
O=C(Nc1ccc(Cl)c(S(=O)(=O)N2CCOCC2)c1)C1CCCC1	i	i	i	i	nt	23.1µM
COc1ccc(-c2ccc3ncnc(NCc4cccs4)c3c2)cc1	i	nt	nt	nt	nt	i
Cn1nnnc1Sc1ncnc2scc(-c3cccc(Cl)c3)c12	i	nt	nt	nt	nt	23µM
O=C(NC(NC(=S)Nc1c(Cl)cccc1Cl)C(Cl)(Cl)Cl)c1cccc([N+](=O)[O-])c1 (centres undefined)	?	i	i	i	i	16.4µM
Cc1cc(OCC(=O)N(Cc2ccc(N(C)C)cc2)C2CCS(=O)(=O)C2)cc(C)c1Cl (centres undefined)	i	i	i	i	nt	i
Cc1ccc(-n2c3nc(=O)n(C)c(=O)c-3cc3ccccc32)cc1	i	i	i	i	i	i
O=C(Nc1nnc(C2CC2)s1)c1ccc(Cl)c(S(=O)(=O)N2CCc3ccccc3C2)c1	i	i	i	i	i	23µM
Cc1cc(N2CCCC(C(=O)Nc3ccc4c(c3)CCC4)C2)n2ncnc2n1 (centres undefined)	i	i	i	i	i	13µM
Cc1ccc(CCNC(=O)c2cc3c(s2)-c2ccccc2OC3)cc1	?	i	?	i	nt	18µM
Cc1cc(C)c(OCC(=O)N(Cc2ccc(N(C)C)cc2)Cc2ccco2)c(C)c1	i	i	i	i	nt	?
Cc1cc2c(s1)c1cnn(Cc3cc(F)cc(F)c3F)c(=O)c1n2C	i	nt	nt	nt	nt	i
O=C1C=C(Nc2ccccc2)c2ccccc2C1=O	?	i	i	i	i	21µM
Cc1c(NS(=O)(=O)c2ccccc2)cc(Cl)c(O)c1C	i	i	25.1µM	i	i	i
COc1ccc(C2c3ccc(O)cc3Oc3ncn(Cc4ccco4)c(=N)c32)cc1 (centres undefined)	i	i	50µM	i	i	i
